High-throughput results deposited in PubChem BioAssay by The Scripps Research Institute Molecular Screening Center.
The sample as a whole holds a higher share of hits than the screen did.
TbREL1 inh – TbREL1 inhibition, primary screen; inhibition, % at 9.66 µM; 0.49% of 89,000 active; P86926; TbREL1 RNA ligation, FRET fluorescence;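 active = inhibition above the mean inhibition across all screened compounds plus 3 SD, cut at about 11% in these data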;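 note: 0% = plate median of test wells and 100% = NSC42067 control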
Target sequence (P86926 whole entry, looked up): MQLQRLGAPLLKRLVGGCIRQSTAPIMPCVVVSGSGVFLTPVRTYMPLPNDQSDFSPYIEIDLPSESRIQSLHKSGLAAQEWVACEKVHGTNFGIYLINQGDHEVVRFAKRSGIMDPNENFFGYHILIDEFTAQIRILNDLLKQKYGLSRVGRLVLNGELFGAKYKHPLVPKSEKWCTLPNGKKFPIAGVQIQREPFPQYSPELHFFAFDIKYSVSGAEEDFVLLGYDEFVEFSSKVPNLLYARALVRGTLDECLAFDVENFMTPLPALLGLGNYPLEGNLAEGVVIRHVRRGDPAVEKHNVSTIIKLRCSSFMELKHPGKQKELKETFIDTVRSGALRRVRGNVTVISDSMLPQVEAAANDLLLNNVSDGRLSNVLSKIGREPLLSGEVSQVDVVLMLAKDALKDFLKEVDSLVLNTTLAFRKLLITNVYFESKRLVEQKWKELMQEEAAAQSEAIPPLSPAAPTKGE
TbREL1 conf – TbREL1 inhibition, confirmation | shares compounds with TbREL1 inh | 37% of 390 active | TbREL1 RNA ligation, FRET fluorescence | inhibition, % at 9.66 µM;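 active = mean inhibition across replicates above a set limit taken from the earlier primary screen, cut at about 11% in these data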;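 note: 0% = REL1 with substrate and DMSO and 100% = REL1 plus control inhibitor NSC42067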
* marks the source's active call; other numbers are inactive results.

How did Cn1c(N)c(C(=O)CSc2nnc(-c3c[nH]c4ccccc34)n2C2CC2)c(=O)[nH]c1=O do in these assays?
TbREL1 inh: 15*; TbREL1 conf: 7

What do the screens show for `Cc1ccc2c(n1)sc1c(-c3ccc(Br)cc3)c(C#N)c(N)nc12`?
TbREL1 inh: -1

Results for O=C(c1cccnc1)N1CCN(Cc2cccc(Br)c2)CC1 ?
TbREL1 inh: 11*; TbREL1 conf: 6

Results for NS(=O)(=O)c1ccc(NC(=O)CCC(=O)N2CCOCC2)cc1 ?
TbREL1 inh: 15*; TbREL1 conf: 2

What do the screens show for `O=C(c1ccc(-c2ccccc2)cc1)N1CCC(C(=O)N2CCCC2)CC1`?
TbREL1 inh: 3

How did COc1ccc(NC(=O)c2ccc(-c3ccc([N+](=O)[O-])cc3)o2)cc1 do in these assays?
TbREL1 inh: -1

Results for O=C(N[C@H](Cc1ccccc1)C(=O)NCc1cccc2ccccc12)[C@H]1O[C@@H](n2ccc(=O)[nH]c2=O)[C@H](O)[C@@H]1O ?
TbREL1 inh: -1

Results for CCOc1ccc(-n2c(SCC(=O)Nc3ccc(S(=O)(=O)Nc4nccs4)cc3)nnc2-c2ccc(C(C)(C)C)cc2)cc1 ?
TbREL1 inh: -2

How did COC(=O)C1=C(C)N(Cc2ccc(C(F)(F)F)cc2)C(=NCc2ccccc2C(F)(F)F)NC1c1cccc(Cl)c1 (stereo not drawn) do in these assays?
TbREL1 inh: 16*; TbREL1 conf: 20*

How did Cc1ccsc1-c1nc(C(N)=O)c2[nH]c(=O)n(-c3ccc(Cl)cc3)c2n1 do in these assays?
TbREL1 inh: 27*; TbREL1 conf: 0

Results for COc1ccccc1N1CCN(S(=O)(=O)c2ccc3c(c2)n(C)c(=O)c(=O)n3C)CC1 ?
TbREL1 inh: 0

Results for COC(=O)C1=C(C)N(Cc2ccccc2)C(=NCCCCO)N[C@H]1c1cccc(C(F)(F)F)c1 ?
TbREL1 inh: 7

Results for COC(CNC(=O)[C@H](Cc1c[nH]c2ccccc12)NC1(C(=O)NC(c2ccccc2)c2ccccc2)CCCCC1)OC ?
TbREL1 inh: -4

How did Cc1cc(N2CCNC[C@H]2C)ccc1N1C[C@@H](C)O[C@@H](C)C1 do in these assays?
TbREL1 inh: 8

How did NS(=O)(=O)c1ccc(NC(=O)c2ccc(S(=O)(=O)N3CCOCC3)o2)cc1 do in these assays?
TbREL1 inh: -1

What do the screens show for `Oc1ccc(Cc2ccccc2)c2cccnc12`?
TbREL1 inh: -3

How did CN1CCN(c2ccc(NC(=O)COc3ccccc3Cl)cc2)CC1 do in these assays?
TbREL1 inh: 0

How did COc1cc(/C=N/NC(=O)c2cccs2)ccc1OCc1ccccc1 do in these assays?
TbREL1 inh: 0

Results for CCCC1CCC2(CCCN2CCOC(=O)Nc2ccc(Br)cc2)CC1 (stereo not drawn) ?
TbREL1 inh: 8

How did CN(C(=O)c1ccccc1C(=O)OCC(=O)NCc1cccs1)C1CCCCC1 do in these assays?
TbREL1 inh: -2

Results for Cc1ccc(-n2c(SCC(=O)N/N=C/C=C\c3ccccc3[N+](=O)[O-])nnc2-c2ccccc2)cc1 ?
TbREL1 inh: -2

How did CCOC(=O)C1=C(C)N(C)C(=O)NC1c1cccc([N+](=O)[O-])c1 (stereo not drawn) do in these assays?
TbREL1 inh: -1

Results for O=C(NCCCO)c1ccc2nc(-c3ccco3)c(-c3ccco3)nc2c1 ?
TbREL1 inh: 11*; TbREL1 conf: 19*

How did Cn1c(COc2ccccc2)nnc1SCC(=O)Nc1ccccc1-c1ccccc1 do in these assays?
TbREL1 inh: -1

What do the screens show for `O=C(C[n+]1ccc2ccccc2c1)c1ccccc1`?
TbREL1 inh: 1

How did O=C(C[n+]1cc(-c2ccc(F)cc2)n2c1CCC2)Nc1nc(-c2ccc(F)cc2)cs1 do in these assays?
TbREL1 inh: 2

Results for CC(C)c1ccc(NC(=O)Nc2nc(C(N)CCc3ccccc3)cs2)cc1 (stereo not drawn) ?
TbREL1 inh: 7

What do the screens show for `CCN=C1NC(c2ccc(F)cc2)C(C(=O)OC)=C(C)N1Cc1ccc(C(F)(F)F)cc1` (stereo not drawn)?
TbREL1 inh: 4

How did C=CCn1c(SCC(=O)C(C)(C)C)nnc1-c1ccc(Cl)cc1 do in these assays?
TbREL1 inh: 0

Results for CSCCCNC(=O)C1CCN(S(=O)(=O)c2ccc3[nH]c(=O)oc3c2)CC1 ?
TbREL1 inh: -1

What do the screens show for `CC(C)C(C)NC(=O)Cn1cnc2c(oc3ccccc32)c1=O` (stereo not drawn)?
TbREL1 inh: 2

What do the screens show for `COc1c(O)cc2oc(-c3ccc(O)cc3)cc(=O)c2c1O`?
TbREL1 inh: -2

Results for Cc1ccc2nc(-c3ccc(NC(=O)CSc4nnc(-c5cc(C)[nH]n5)n4N)cc3)sc2c1 ?
TbREL1 inh: 7

How did COc1cc2c(cc1OC)C(c1ccc(-c3ccc(Cl)c(Cl)c3)o1)=NCC2 do in these assays?
TbREL1 inh: 14*; TbREL1 conf: 24*

What do the screens show for `C[C@@H]1[C@@H](c2ccccc2)OC(O)([C@H](Cc2ccccc2)NC(=O)OC(C)(C)C)CN1C` (stereo partly drawn)?
TbREL1 inh: -3

What do the screens show for `COc1ccc(CCN(Cc2cccs2)S(=O)(=O)c2ccc(F)cc2)cc1OC`?
TbREL1 inh: 0

How did CCOc1ccc(-c2nc(CSCC(=O)NC3CCC3)c(C)o2)cc1 do in these assays?
TbREL1 inh: 4

What do the screens show for `CCOc1ccc(OCCSc2nc(C)cc(=O)[nH]2)cc1`?
TbREL1 inh: 11*; TbREL1 conf: 3

What do the screens show for `CC[C@@H]1/C(=C/c2ccccc2)N2C(=O)C[C@@H](c3ccccc3)N=C2N1Cc1ccc(OC)cc1OC`?
TbREL1 inh: -3

Results for O=C(c1cc(-c2ccc(F)cc2)no1)N1CCN(Cc2ccc3c(c2)OCO3)CC1 ?
TbREL1 inh: -3

Results for Cc1cccc2sc(N(CCCN(C)C)C(=O)c3ccc(C(=O)c4ccccc4)cc3)nc12 ?
TbREL1 inh: 5

What do the screens show for `CCCCNC(=O)NS(=O)(=O)c1ccc(NC(=O)CSc2nnc(-c3cccs3)n2-c2ccc(OC)cc2)cc1`?
TbREL1 inh: -2

How did COc1ccc(-c2noc(CCC(=O)O)n2)cc1 do in these assays?
TbREL1 inh: 1

Results for Cn1c(Cn2c(=O)sc3ccccc32)nnc1SCC(=O)N1CCCCCC1 ?
TbREL1 inh: -2

Results for COC(=O)C1=C(C)N(C)C(=NCc2ccccc2C(F)(F)F)NC1c1ccc(Cl)cc1 (stereo not drawn) ?
TbREL1 inh: 13*; TbREL1 conf: 7

How did CCOC(=O)CCCNC(=O)O[C@@H]1CC[C@@]23CCCN2C(=O)CCC[C@H]3C1 do in these assays?
TbREL1 inh: -2

What do the screens show for `C[C@H]1[C@@H](OC(=O)NCCc2ccccc2)CC[C@@]23CCCN2C(=O)CCC[C@@H]13`?
TbREL1 inh: -1

How did CCC(C)[C@H]1CN=C(N)N1CCc1cccc2ccccc12 (stereo partly drawn) do in these assays?
TbREL1 inh: 12*; TbREL1 conf: 7
